# Source: PubChem BioAssay (NCATS)
# Inconclusive results are not listed. Values without a mark were called inactive. Active and inactive are the calls of the source. The call rests on the fitted dose curve; in most records, active means well fitted inhibition curve with a large enough effect; inconclusive means small, poorly fitted or top-dose-only effect; inactive means flat fitted curve, though single readings scatter.
# Molecular target: Calcium and integrin-binding protein 1 (Homo sapiens) (UniProt Q99828)
# Sequence (Q99828 whole entry, looked up): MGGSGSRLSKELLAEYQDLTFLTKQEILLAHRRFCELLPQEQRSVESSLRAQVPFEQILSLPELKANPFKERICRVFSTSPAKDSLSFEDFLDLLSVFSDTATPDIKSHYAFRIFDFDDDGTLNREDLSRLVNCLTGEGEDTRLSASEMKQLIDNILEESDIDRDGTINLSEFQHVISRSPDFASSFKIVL
# Experiment: Primary qHTS for Identification of Calcium Integrin Binding Protein 1 (CIB1) Competitor (AID 1508620);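 further: GST tagged CIB1 binding a fluorescein labelled alphaIIb integrin peptide tracer; top concentration of the series differs between compounds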
# Details: CIB1-GST / FITC-alphaIIb peptide fluorescence polarization; series mostly up to 114 µM; activity change, negative = inhibition: at the top concentration
# Source text: Assay Provider: Ulhas P. Naik, PhD Sidney Kimmel Medical College Thomas Jefferson University, Philadelphia, PA Primary function of platelets is to maintain hemostasis. At the site of vascular injury, platelets adhere to adhesive proteins such as collagen and von Willebrand factor. Adherent platelets are activated and generate soluble platelet agonists such as thrombin, ADP and thromboxane A2. Following exposure of circulating platelets to these agonists, results in platelet shape change, granule secretion and activation of platelet integrin alphaIIb-beta3. Ligand binding to activated integrin alphaIIb-beta3 triggers outside-in signaling, leading to platelet aggregation, stabilization of platelet plug, and clot retraction. Upon atherosclerotic plaque rupture also causes platelet plug formation, which underlies a number of cardiovascular diseases such as myocardial infraction and stroke. A number of anti-platelet drugs such as aspirin, clopidogrel, prasugrel, vorapaxar, and eptifibatide are currently available to prevent the thrombotic complications. However, these anti-platelet agents have several limitations including inherent variability in individual responses, developing resistance, and serious bleeding side effects. For these reasons they are not suitable for long-term protection. Based on the experiences with current anti-platelet drugs, it appears that the most useful therapeutic approach is to intersect the secondary responses such as integrin outside-in signaling or recruitment of platelets by TxA2 and secreted ADP. Compounds, which can largely preserve the primary hemostatic function of platelets but inhibit secondary response will be most desired therapeutic agents for treatment of cardiovascular disease. CIB1 is a calcium integrin binding protein, which specifically interact with the alphaIIb subunit of integrin alphaIIb-beta3. Binding of CIB1 to alphaIIb regulates the outside-in signaling in platelets, which is needed for thrombus stabilization and thrombus growth. […] Therefore, we propose that discovery of a small molecule that can prevent the association of CIB1 and alphaIIb-beta3 will be a potential anti-platelet agent that can block the thrombus formation without undue effect on hemostasis. Reference: [1] Naik MU, Nigam A, Manrai P, et al. CIB1 deficiency results in impaired thrombosis: the potential role of CIB1 in outside-in signaling through integrin alpha IIb beta 3. J Thromb Haemost.
# PROTOCOL TABLES SEQUENCE No. (1, 2, 3, etc.); […] (e.g., Cells, Incubation, Reagent, etc.); VALUE and DESCRIPTION. 1; Reagent; 3 uL; Protein or buffer (4/3x) 2; Compound; 46 nL; Control inhibitor / compound library 3; Time; 15 min; Room temperature incubation 4; Reagent; 1 uL; Fluorescent labeled peptide (4x) 5; Time; 1000 rpm; Centrifuge 6; Time; 15 min; Room temperature incubation 7; Detection; Ex 480/ Em 540; ViewLux Fluorescence Read NOTES (numbers refer to sequence above) 1; Protein Mixture: C1B1-GST (final concentrations of 1 uM). […] 3; Room temperature incubation. 4; Fluorescent Labeled Peptide: FITC-aIIb (final concentration of 100 nM). Sequence of alphaIIb peptide: Acetyl-[…]-FITC (purity is 95.83%). 5; Centrifuge 1000 rpm (164 g) for 15 seconds. 6; Room temperature incubation. 7; ViewLux Fluorescent Polization Read: excitation = 480(20) / emission = 540(25) S and P; FITC Dichroic mirror.
# On the % scale 0 is the no-effect control and ±100 the full control effect.
SMILES,outcome,"activity change, negative = inhibition"
CNC(=O)Oc1ccc2c(c1)[C@]1(C)CCN(C)[C@@H]1N2C,inactive,–
CN(C)CCN(Cc1ccccc1)c1ccccn1,–,38.8%
CC(C)c1c(C(=O)Nc2ccccc2)c(-c2ccccc2)c(-c2ccc(F)cc2)n1CC[C@@H](O)C[C@@H](O)CC(=O)O,inactive,–
Nc1nc2c(ncn2CCC(CO)CO)c(=O)[nH]1,inactive,–
CC[N+](CC)(CC)CCOc1ccc(/C=C/c2ccccc2)cc1,–,7.07%
O=c1[nH]cnc2c1ncn2[C@@H]1O[C@H](CO)[C@@H](O)[C@H]1O,inactive,–
CC12CCC(CC1)C(C)(C)O2,–,1.29%
CC1(C)CO[C@@H](CC(=O)O)CN1,–,1.43%
OCc1cc(C(O)CNCCCCCCOCCCCc2ccccc2)ccc1O (stereo not given),–,-3.04%
NC(=O)c1ncn([C@@H]2O[C@H](CO)[C@@H](O)[C@H]2O)c1N,–,8%
Cn1cc[nH]c1=S,–,-2.94%
O=c1[nH]c(=O)c2[nH]c(=O)[nH]c2[nH]1,–,2.14% [at 30.2 µM]
O=c1cc[nH]c(=S)[nH]1,–,-0.488%
O=C(O)COc1nn(Cc2ccccc2)c2ccccc12,–,-2.2%
Cc1ccc(C(C)C)cc2c(C)ccc1-2,–,-2.23%
CN(C)CCCN1c2ccccc2Sc2ccc(Cl)cc21,–,6.28%
O=C(O)c1ccccc1-c1ccc(C(F)(F)F)cc1,–,19.6%
CN(C)CCCO[C@@H]1[C@H]2OC(C)(C)O[C@H]2O[C@@H]1C(O)CO (stereo not given in full),–,8.9%
N[C@H](C(=O)O)c1ccc(O)cc1,–,2.02% [at 57.7 µM]
CCCCN(CCCC)CC(O)c1cc(Cl)cc2c1-c1ccc(Cl)cc1/C2=C/c1ccc(Cl)cc1 (stereo not given),–,-3.73%

SMILES,outcome,"activity change, negative = inhibition"
CC(O)CN(CCN(CC(C)O)CC(C)O)CC(C)O (stereo not given),–,-1.27%
CCCCOc1cc(C(=O)OCCN(CC)CC)ccc1N,inactive,–
CCC(=O)c1ccc(O)cc1,–,-4.51%
CCCc1c(OCCCCc2nn[nH]n2)ccc(C(C)=O)c1O,–,-7.96%
c1ccc2c(CC3=NCCN3)cccc2c1,–,1.33%
C[C@@H]1CC[C@@]2(OC1)O[C@H]1C[C@H]3[C@@H]4CC[C@H]5C[C@@H](O)CC[C@]5(C)[C@H]4CC(=O)[C@]3(C)[C@H]1[C@@H]2C,–,-1.41% [at 12.4 µM]
CCOC(CN1CCN(CC(C)C(=O)c2ccccc2)CC1)c1ccccc1 (stereo not given),inactive,–
N[C@H]1C(O)O[C@H](CO)[C@@H](O)[C@@H]1O (stereo not given in full),–,0.756%
CN1[C@@H]2CC[C@H]1CC(OC(=O)C(O)c1ccccc1)C2 (stereo not given in full),–,-2.76%
CCN(CC)CCNC(=O)c1c(C)[nH]c(/C=C2\C(=O)Nc3ccc(F)cc32)c1C,–,37.6%
Cc1ncc(COP(=O)(O)O)c(C=O)c1O,–,0.272%
NS(=O)(=O)c1cc2c(cc1Cl)NC(CSCc1ccccc1)=NS2(=O)=O,–,0.869%
O=C(O)CN1C(=O)c2cccc3cccc(c23)C1=O,–,0.927%
O=C1c2c(O)cccc2Cc2cccc(O)c21,–,-9.71%
Nc1ncnc2c1ncn2[C@@H]1O[C@H](CO)[C@@H](O)[C@H]1O,–,4.12%
C=CCn1c(=O)n([C@@H]2O[C@H](CO)[C@@H](O)[C@H]2O)c2nc(N)[nH]c(=O)c21,–,1.17%
NC(=O)NC(=O)Cc1ccccc1,–,2.96%
COc1ccc2cc1Oc1cc3c(cc1OC)CC[N+](C)(C)[C@H]3Cc1ccc(cc1)Oc1c(OC)c(OC)cc3c1[C@@H](C2)[N+](C)(C)CC3,–,6.82%
NCC(=O)CCC(=O)O,–,2.01%
O=C(O)CC(O)C(=O)O (stereo not given),–,-0.0765%
